Compounds with a hit are over-represented: about 3% of the library has one in this group of screens.
PPC-1+TRAIL kill = compounds killing PPC-1 cancer cells with TRAIL present (potentiator screen, no TRAIL-free arm). cell killing (% activity), % at 4 µM or 5 µM. 220,000 tested, 0.41% active. PPC-1 cells + TRAIL, ATPLite viability luminescence;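 active = cell killing above 50% in the first pass at 4 µM, then a duplicate retest at 5 µM averaging 50% or more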;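 also: plate controls were cells with TRAIL plus DMSO for no effect and medium-only wells lacking cells for full effect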
SENP7 block = inhibitors of human SENP7 protease. Q9BQF6. recombinant SENP7, Z-RLRGG-aminoluciferin luminescence, 40 min. inhibition, % at 5 µM. 330,000 tested, 1.5% active. AID 434973;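 active = inhibition above about 50% at the single test dose, limit read from the data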;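 also: plate controls were DMSO with enzyme for no effect and no enzyme buffer wells for full effect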
SENP8 block-1 = inhibitors of human SENP8 protease; AID 602440; inhibition, % at 20 µM; recombinant SENP8, Nedd8 substrate fluorescence; 360,000 tested, 0.64% active; in the data active = inhibition mostly above about 40%, no sharp cut-off; inactive = mostly below about 27%
SENP8 block-2 = blocks the human protease SENP8; purified SENP8, Z-RLRGG-aminoluciferin cleavage, luminescence; inhibition, % at 10 µM; 330,000 tested, 1.2% active; in the data active = inhibition above about 50%
SENP6 inh = SENP6 protease inhibition. 330,000 tested, 1.8% active. Recombinant SENP6 catalytic domain, aminoluciferin luminescence. inhibition, % at 10 µM. AID 2599. Q9GZR1;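 active = inhibition above about 50% at the single tested dose, limit read from the data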;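 also: plate controls were DMSO wells with enzyme for no effect and DMSO wells lacking enzyme for full effect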
Target sequence (Q9GZR1 628-1112 limits assumed): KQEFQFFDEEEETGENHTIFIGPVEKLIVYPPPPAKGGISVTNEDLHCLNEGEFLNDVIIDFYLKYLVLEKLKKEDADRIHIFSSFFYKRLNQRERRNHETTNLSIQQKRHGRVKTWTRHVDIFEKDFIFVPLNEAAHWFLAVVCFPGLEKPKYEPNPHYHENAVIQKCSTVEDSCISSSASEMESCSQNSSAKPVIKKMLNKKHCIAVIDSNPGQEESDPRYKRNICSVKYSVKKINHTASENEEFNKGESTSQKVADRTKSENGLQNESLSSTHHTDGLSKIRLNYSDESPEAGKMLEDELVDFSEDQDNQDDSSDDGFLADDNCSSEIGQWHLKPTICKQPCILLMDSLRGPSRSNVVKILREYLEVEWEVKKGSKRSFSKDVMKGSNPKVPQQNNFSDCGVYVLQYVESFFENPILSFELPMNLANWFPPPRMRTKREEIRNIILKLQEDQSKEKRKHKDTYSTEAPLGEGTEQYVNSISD
TRAIL sens C8 = caspase-8 TRAIL sensitization; NB7+C8 cells + TRAIL, ATPlite viability luminescence; inhibition (viability loss, TRAIL sensitization), % at 10 µM; 360,000 tested, 1% active;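 active = compounds causing at least 50% loss of cell viability in the single-dose screen, relative to plate controls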
SENP8 confirm = human SENP8 inhibition, confirmed | inhibition, % at 12.5 µM | 6,200 tested, 40% active | shares compounds with SENP7 block | AID 488912 | Recombinant SENP8, Z-RLRGG-aminoluciferin luminescence, 60 min;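 active = mean inhibition across replicates above about 50%, limit read from the data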
SENP6 confirm = human SENP6 inhibition, confirmed | shares compounds with SENP7 block | recombinant SENP6, Z-RLRGG-aminoluciferin luminescence | 6,200 tested, 58% active | AID 488915 | inhibition, % at 12.5 µM
SENP7 confirm = confirmation of human SENP7 protease inhibitors | shares compounds with SENP7 block | recombinant SENP7, Z-RLRGG-aminoluciferin luminescence, 40 min | inhibition, % at 12.5 µM | 6,200 tested, 69% active | AID 488917
Casp3 select = caspase-3 inhibition (SENP selectivity assay); 6,200 tested, 60% active; inhibition, % at 12.5 µM; shares compounds with SENP7 block; purified caspase-3, Z-DEVD-aminoluciferin luminescence, 60 min; AID 488918;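 active = mean inhibition above about 50%, limit read from the data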;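 also: plate controls were enzyme with DMSO for no effect and wells without caspase-3 for full effect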
Target sequence (P42574 28-227 limits assumed): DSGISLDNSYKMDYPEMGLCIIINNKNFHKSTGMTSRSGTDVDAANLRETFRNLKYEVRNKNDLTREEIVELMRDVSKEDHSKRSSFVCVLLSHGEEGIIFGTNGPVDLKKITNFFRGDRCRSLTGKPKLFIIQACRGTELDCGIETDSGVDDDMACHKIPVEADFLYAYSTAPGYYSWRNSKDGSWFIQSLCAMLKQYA
Luc interf = counter-screen for SENP inhibitors: luminescence interference; inhibition, % at 12.5 µM; 6,200 tested, 39% active; Pre-incubated SENP8/Z-RLRGG-aminoluciferin, luciferase luminescence interference; AID 488919; shares compounds with SENP7 block;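 active = mean inhibition above about 50% when retested at one dose, limit read from the data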;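 also: plate controls were DMSO wells with completed reaction for no effect and substrate without enzyme for full effect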
Starred values were filed as active, the others as inactive; i = inactive; . = no result shown.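 The calls were made as follows, unless noted: active = mean inhibition above about 50% in the one-dose retest (limit read from the data); inactive = the rest.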

SMILES | PPC-1+TRAIL kill | SENP7 block | SENP8 block-1 | SENP8 block-2 | SENP6 inh | TRAIL sens C8 | SENP8 confirm | SENP6 confirm | SENP7 confirm | Casp3 select | Luc interf
Cc1ccccc1NC(=O)Cn1c(C)nc2ccc(NC(=O)C3CC3)cc2c1=O | 32 | 71* | -2 | 4 | -7 | -5 | 6 | 5 | 13 | 8 | 2
CCc1nc2ccc(C(=O)N3CCN(c4ccccc4)CC3)cn2c1N(C)CCC(C)C | . | . | -20 | . | . | -5 | . | . | . | . | .
COc1ccc(NC(=O)C2Cc3c(-c4ccccc4)ccnc3O2)cc1OC (centres undefined) | . | . | 14 | . | . | 17 | . | . | . | . | .
COc1ccccc1CNc1nc(Nc2ccccc2-n2cccn2)c2sccc2n1 | . | . | i | . | . | 11 | . | . | . | . | .
Cc1ccc(NC(=S)NC2CCCCC2)cc1S(=O)(=O)N(C)C | 4 | -11 | 6 | -4 | -15 | -3 | . | . | . | . | .
Cc1cc(=O)n2[nH]c(SCc3ccc(Cl)cc3)nc2n1 | 4 | 1 | 0 | 32 | 52* | 11 | 38 | 34 | 69* | 65* | 41
COC(=O)c1ccc(NC(=O)c2ccccc2C(=O)Nc2ccc(C(=O)OC)cc2)cc1 | . | 2 | 18 | -3 | -7 | 24 | . | . | . | . | .
CS(=O)(=O)c1ccc2nc(NC(=O)Nc3ccccc3F)sc2c1 | . | 72* | -7 | 6 | 33 | 13 | -7 | -2 | 1 | 5 | -3
CCc1cccc(NC(=O)Nc2ccc3c(c2)OCO3)c1 | 7 | 8 | 5 | -6 | 9 | 1 | . | . | . | . | .
CSc1ccc(/C=N/NC(=O)c2cccs2)cc1 | 5 | 88* | -385 | 74* | 83* | 30 | 26 | 66* | 98* | 86* | 85*
Oc1ccc(/C=N/Nc2cc(N3CCOCC3)nc(N3CCOCC3)n2)cc1 | . | 60* | -12 | 5 | 19 | 6 | 13 | 33 | 4 | 0 | 3
CC(=O)Oc1ccc(/C=C/c2nc3ccccc3c(=O)o2)cc1 | . | 99* | -134 | 95* | 96* | 76* | 74* | 79* | 55* | 68* | 50
CCCCn1nc(C(=O)N(C)Cc2nc3ccccc3c(=O)[nH]2)c2ccccc2c1=O | . | . | 8 | . | . | 3 | . | . | . | . | .
COc1cccc(NC(=O)COC(=O)c2c(C)nn(-c3ccccc3)c2C)c1 | . | 74* | 10 | 65* | 76* | 15 | 71* | 67* | 90* | 70* | 75*
COC(=O)c1ccc(NC(=O)Nc2ccc(F)c(Cl)c2)cc1 | -16 | 58* | 4 | -1 | -50 | 5 | 14 | 18 | 84* | 22 | 26
Nc1ccc2nn(-c3cccc4ccccc34)nc2c1 | 22 | 77* | -490 | 85* | 79* | 12 | -3 | 27 | 16 | 6 | 7
CCNC(=O)COC(=O)c1ccc(-c2nc3ccccc3s2)s1 | 29 | 99* | -388 | 96* | 96* | 11 | 87* | 96* | 101* | 93* | 11
O=C(NC(=S)N1CC=CCC1)c1ccccc1 | . | . | 27 | . | . | 0 | . | . | . | . | .
CCCCOc1ccc(C(=O)NCC(=O)NCC(c2ccc(OC)cc2)N2CCCC2)cc1 (centres undefined) | . | -5 | -54 | 3 | 6 | -1 | . | . | . | . | .
c1ccc2c(c1)oc1c(Nc3ccc4c(c3)OCCO4)ncnc12 | -3 | 92* | -97 | 85* | 92* | 16 | 22 | 79* | 90* | 60* | 23
O=C(Nc1ccc2ccccc2c1)c1ccc(Cl)cc1Cl | 41 | 85* | 18 | 55* | 68* | 61* | 0 | 54* | 50* | 55* | 10
CCCCN(C(=O)CCNC(=O)NC12CC3CC(CC(C3)C1)C2)c1c(N)n(CCC)c(=O)[nH]c1=O | . | 4 | -5 | -2 | -7 | 6 | . | . | . | . | .
Cc1nn(Cc2ccccc2)c(C)c1C(=O)N1CCN(CC(=O)Nc2ccc(F)cc2)CC1 | . | 53* | 13 | 0 | -3 | 4 | -12 | -6 | -6 | -2 | -7
Cc1ccccc1NS(=O)(=O)c1cccc(C(=O)Nc2cccc(C(=O)O)c2)c1 | . | 12 | 13 | 34 | 65* | 1 | 52* | 44 | 72* | 12 | 26
O=C1c2ccccc2S(=O)(=O)c2cc(N3CCOCC3)ccc21 | . | 69* | -141 | 46 | 62* | 66* | 26 | 20 | 25 | 34 | 18
SMILES | PPC-1+TRAIL kill | SENP7 block | SENP8 block-1 | SENP8 block-2 | SENP6 inh | TRAIL sens C8 | SENP8 confirm | SENP6 confirm | SENP7 confirm | Casp3 select | Luc interf
Cc1occc1C(=O)Nc1ccc2ccccc2c1 | 3 | -5 | -18 | 82* | -8 | 9 | 7 | 96* | 102* | 92* | 95*
COc1ccc(/C=C/c2ccc3cccc(O)c3n2)cc1Br | . | 63* | -52 | 20 | 44 | 13 | -28 | -17 | -6 | -2 | -5
Cc1ccc(O)c(NC(=O)c2noc3c2CCc2ccccc2-3)c1 | 11 | 66* | 2 | 16 | 7 | 13 | -31 | -17 | -5 | 0 | -8
Cc1ccc(-c2nc(-c3ccccc3)no2)cc1 | 11 | 98* | 6 | 96* | 63* | 37 | 78* | 86* | 95* | 91* | 50*
Cc1cc(C)c(C)c(S(=O)(=O)N2CCN(C(=O)c3ccccn3)CC2)c1C | . | -3 | 3 | -14 | -6 | 9 | . | . | . | . | .
CCCC(=O)C1=C(O)C(C(=O)OC)C(C)(C)CC1=NCCc1ccccc1 (centres undefined) | . | -1 | 2 | -4 | 5 | 2 | . | . | . | . | .
COC(=O)c1ccc(C(=O)N2CCCC(N3CCN(c4ccc(F)cc4)CC3)C2)nc1 (centres undefined) | . | 1 | 11 | 18 | -6 | -2 | . | . | . | . | .
CC(C)Oc1cccc(C(=O)Nc2nnc([C@@H]3C[C@H](O)[C@@H](CO)O3)s2)c1 | . | . | -2 | . | . | 4 | . | . | . | . | .
CN1CCN(C(=O)CCCN2C(=O)/C(=C/c3cccc(Br)c3)SC2=S)CC1 | . | -4 | 20 | 5 | 52* | 35 | 47 | 37 | 44 | 22 | 36
O=C(Oc1ccccc1)c1ccc(NC(=O)c2ccco2)cc1 | 19 | 91* | 5 | 66* | 7 | 1 | 33 | 66* | 85* | 78* | 36
O=C(Nc1ccc(COc2ccccc2)cc1)c1cccc([N+](=O)[O-])c1 | 0 | 63* | 16 | -4 | 9 | 4 | -1 | 0 | 2 | 6 | 5

Source: PubChem BioAssay
